Reference: PubChem BioAssay (NCATS)
Records with an inconclusive call do not appear. Activity calls are given as the source filed them. Calls follow the shape of the dose curve; as a rule, active = well fitted curve in either direction with a large enough effect (not every such curve was filed as active); inconclusive = small, poorly fitted or top-dose-only effect, or another doubt; inactive = flat fitted curve, though single readings scatter.

Assay: AP1 Signaling Pathway (AID 357);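 also: ME-180 reporter cells stimulated with EGF at its EC50 level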
Conditions: ME-180 AP-1-bla reporter, EGF-induced, beta-lactamase ratio, 5 h; at 7.69 µM (top of the series) unless noted
Excerpt: NCGC Assay Overview: Activator protein-1 (AP-1), a transcription factor, plays an important role in tumor genesis by regulating genes involved in cell proliferation, differentiation, apoptosis, and angiogenesis. AP-1 activity is induced by a complex network of signaling pathways that involves extracellular signals, such as growth factors. The AP-1 protein complex formed from c-Fos and c-Jun binding to the AP-1 response element results in transcriptional activation of genes containing such elements within their promoter. Low molecular weight molecules have been discovered and developed to modulate various components of these signaling pathways, for example, MAP kinase inhibitors. However, many points of pathway modulation remain untested due to the lack of chemical probes making this signaling locus of general interest. Using a beta-lactamase reporter-gene under control of the AP-1 response element, a cell-based assay [CellSensor(TM) AP-1-bla ME-180 developed by Invitrogen Corp.] was used to measure EGF-induced signaling. Library compounds were measured for their ability to modulate positively or negatively the action of EC50 EGF on reporter gene activity. Compounds were screened in a titration series in 1536-well format. Positive and negative modulators were identified based on the AC50 values derived from the screening data.
NCGC Assay Protocol Summary: 2500 cells/5uL in Opti-MEM medium containing 0.5% dialyzed FBS, 0.1 mM NEAA, 1 mM sodium pyruvate and 10 mM HEPES was dispensed into 1536-well plates and cells were cultured at 37 degrees Celsius overnight. […] After centrifugation at 1000 rpm for 2 seconds the plates were incubated at 37 degrees Celsius for 5 hours. 1 uL of CCF4-dye mixture was added to each well. After incubated at room temperature for 2.5 hours the plates were measured on an EnVision plate reader at Excitation 405nm, Emission1=460nm and Emission 2=530nm. The %Activity was determined from the ratio of 460nm/530nm.
% is scaled to controls: 0 for no effect and ±100 for the full control effect.

Activity change, negative = inhibition, inactive:
COc1ccc2[nH]cc(CCNc3ccnc(-c4ccoc4)n3)c2c1 -23%
CN(C)c1ncc2nc(-c3cccs3)c(=O)n(C)c2n1 1.79%
O=C(c1cccc(F)c1)N1CCC2(CCN(Cc3nccs3)CC2)CC1 -8.17%
Cc1noc(C)c1C(=O)N1CCC2(CC1)CCN(c1ccncc1)CC2 10.3%
N#Cc1ccc(CN2CCCC3(CCN(C(=O)c4cnccn4)CC3)C2)cc1 -6.06%
CC(=O)N(CC(O)CN(C(C)=O)c1c(I)c(C(=O)NC[C@@H](O)CO)c(I)c(C(=O)NC[C@@H](O)CO)c1I)c1c(I)c(C(=O)NC[C@@H](O)CO)c(I)c(C(=O)NC[C@@H](O)CO)c1I 2.7% [at 17.2 µM]
Clc1ccccc1-c1nccc(NCCN2CCOCC2)n1 4.13%
COc1cccc(Cn2c(=O)c(-c3ccc(F)cc3)nc3cncnc32)c1 -16.6%
COc1cccc(Cn2c(=O)c(C)nc3cnc(N4CCOCC4)nc32)c1 -24.9%
Cc1nc2cnc(Oc3cccc(Cl)c3)nc2n(C2CC2)c1=O -22.3%
Cc1noc(C)c1-c1ccc2ncnc(N3CCC(C(=O)O)CC3)c2c1 8.06%
CC(C)NC(=O)N1CCC2(CC1)CCN(S(=O)(=O)c1ccccc1)CC2 -11.1%
COc1ccccc1CN1CC[C@@]2(CCCN(C(=O)c3ccco3)C2)C1 -2.43%
COC(=O)N1CCC2(CCCN(Cc3nccs3)C2)CC1 -9.45%
c1ccc(-c2cccc(N3CCCC4(CCNCC4)C3)c2)cc1 11.2%
COc1ccc(NC(=O)N2CC[C@@]3(CCCN(C(C)=O)C3)C2)cc1 -3.83%
Cc1cnc(CNc2cc(-c3cccc(C#N)c3)ncn2)cn1 8.07%
COc1ccccc1CNc1ncnc2ccc(-c3ccccc3C#N)cc12 -13.9%
CNc1cc(-c2ccccc2C)ncn1 2.36%
CC(=O)NCCNc1nc(-c2ccc3c(c2)OCO3)nc2ccccc12 -7.08%
CN(C)C(=O)c1ccc(-c2cncnc2Nc2ccc(F)cc2)cc1 -12.8%
CCNc1ncc2nc(-c3cc(F)cc(F)c3)c(=O)n(CCC#N)c2n1 28.7%
O=c1cnc2cnc(Nc3ccccc3)nc2n1CCc1ccccc1 -13.5%
COC(=O)N1CCC2(CC1)CN(c1ccccc1)C2 -2.49%
CN(Cc1ccco1)c1ncncc1-c1cccc(NS(C)(=O)=O)c1 -8.59%
CC(C)CN1CC[C@@]2(CCCN(C(=O)c3cc(C(F)(F)F)cc(C(F)(F)F)c3)C2)C1 -5.91%
O=c1c(-c2cc(F)cc(F)c2)nc2cnc(Oc3ccccc3)nc2n1C[C@H]1CCCO1 -12.8%
COc1ccccc1CNc1cc(-c2ccccc2C)ncn1 -17.3%
COCCn1c(=O)c(C)nc2cnc(Oc3cccc(Cl)c3)nc21 -12%
COC(=O)N1CCC2(CCCN(C(=O)Nc3ccc(OC)cc3)C2)CC1 -3.8%
COc1ccc(C(=O)N2CCC3(CCCN(CC(C)C)C3)CC2)cc1 -7.24%
COc1cccc(Nc2ncc3nc(-c4cccs4)c(=O)n(CCC#N)c3n2)c1 -26.3%
CN(C)Cc1ccccc1-c1ccc2ncnc(NCc3cccs3)c2c1 4.22%
O=C(c1ccncc1)N1CCC2(CCCN(c3ccccn3)C2)CC1 -11.7%

Same assay, conditions: ME-180 AP-1-bla reporter, EGF-induced, beta-lactamase ratio, 5 h; at 17.2 µM (top of the series)

Activity change, negative = inhibition, inactive:
CN(C)[C@@H]1C(=O)C(C(N)=O)=C(O)[C@]2(O)C(=O)C3=C(O)c4c(O)ccc(Cl)c4[C@H](O)[C@H]3C[C@@H]12 -2.16%
CC(C)NC[C@H](O)c1cc(O)cc(O)c1 -17.9%
C[C@@H]1COc2c(N3CCN(C)CC3)c(F)cc3c(=O)c(C(=O)O)cn1c23 -1.23%

Same assay, conditions: ME-180 (cervical carcinoma) AP-1-bla reporter, EGF-induced, beta-lactamase ratio, 5 h; at 38 µM (top of the series)

Activity change, negative = inhibition, inactive:
CN(C)[C@@H]1C(=O)C(C(N)=O)=C(O)[C@]2(O)C(=O)C3=C(O)c4c(O)ccc(Cl)c4[C@H](O)[C@H]3C[C@@H]12 -12.4%
CC(C)NC[C@H](O)c1cc(O)cc(O)c1 -18.1%
C[C@@H]1COc2c(N3CCN(C)CC3)c(F)cc3c(=O)c(C(=O)O)cn1c23 11.6%
